# Target: SRPK1
# Experiment: pooled miR-30 sensor sort-seq; sequence = guide strand
# Conditions: shRNA
# Also: reference of the scale not given here.
row,Sequence,sensor-assay potency score (higher = more potent)
1,TTCCATAAGCGTTTGATCCTGG,0.385
2,TAGTTGAACAACCATTTCTCTA,-1.08
3,TATGTGTTCCATTAACTCCTGA,-0.508
4,TAACTTTCGGATCACATGGTAT,-1.15
5,TTCGCTTCTCTAGTAATTCTGC,0.131
6,TTTGATGATCCACTTGAGCAGA,-0.465
7,TAGCATTATGTAGATCCTCTTT,-0.224
8,TATTCTTTGACATTTTGTCAGC,-0.83
9,TTTAAAGTCATCTAGTAGTTGA,-0.439
10,ATCTAGTAGTTGAACAACCATT,-1.39
11,TTATAGGTGTACAAGAGTCTGT,-0.536
12,TACAATAATCATTAGGATCTTC,-0.347

# Target: SRSF11
# Experiment: as above
# Conditions: shRNA
row,Sequence,sensor-assay potency score (higher = more potent)
1,TACATCTTTATCACTCTCTGAT,0.584
2,TTGCACTTCTAGAACGTCTGGC,0.928
3,TAGAACGTGATCTTGATCTTGA,0.589
4,TAACAGGAGCTTTATAACCATT,-1.45
5,TTCCTCTTCATCATAATCCCGT,0.0321
6,TTAGGGACTGTGCTTCTCGTAC,-0.978
7,TTCTTTACTAGAGGTATCCGAT,-0.524
8,TATCTGGTTCTATAGCAGCAGA,-1.33
9,TAAGCTTCAGCAACTGATCTGC,0.509
10,TTGATCTTGAATGCCTTCTTTT,-0.673
